Source: PubChem BioAssay (National Center for Advancing Translational Sciences (NCATS))
Giardia kill – kills Giardia lamblia. activity change, % at 7.66 µM, hits read low. actives 0.15% (n = 340,000). Giardia lamblia trophozoite viability. AID 540267; in the data active = activity change below about -80%; inconclusive = between about -30% and that limit;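 note: parasites exposed to compound for two days anaerobically before the ATP read; % is set by controls: 0 for no effect and ±100 for the full control effect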
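Giardia lamblia trophozoites (100 cells/well) were incubated with compounds for 48 h at 37 deg C under anaerobic conditions. Viability was read as ATP content by one-step luminescence after 15-30 min at room temperature.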
RORgamma inh – inhibitors of mouse ROR gamma transcriptional activity. P51450. Drosophila S2 Gal4-RORgamma UAS-luciferase reporter, 20 h. Potency, µM (highest dose often 53.6 µM), for the others: top-dose activity change, negative = inhibition, usual class: inhibitors. actives 5.4% (n = 310,000); note: potency is the fitted concentration of half-maximal effect; % is set by controls: 0 for no effect and ±100 for the full control effect; nearly all actives have a fitted effect of over 60% in size
Target sequence (P51450 whole entry, looked up, the tested form may be a part): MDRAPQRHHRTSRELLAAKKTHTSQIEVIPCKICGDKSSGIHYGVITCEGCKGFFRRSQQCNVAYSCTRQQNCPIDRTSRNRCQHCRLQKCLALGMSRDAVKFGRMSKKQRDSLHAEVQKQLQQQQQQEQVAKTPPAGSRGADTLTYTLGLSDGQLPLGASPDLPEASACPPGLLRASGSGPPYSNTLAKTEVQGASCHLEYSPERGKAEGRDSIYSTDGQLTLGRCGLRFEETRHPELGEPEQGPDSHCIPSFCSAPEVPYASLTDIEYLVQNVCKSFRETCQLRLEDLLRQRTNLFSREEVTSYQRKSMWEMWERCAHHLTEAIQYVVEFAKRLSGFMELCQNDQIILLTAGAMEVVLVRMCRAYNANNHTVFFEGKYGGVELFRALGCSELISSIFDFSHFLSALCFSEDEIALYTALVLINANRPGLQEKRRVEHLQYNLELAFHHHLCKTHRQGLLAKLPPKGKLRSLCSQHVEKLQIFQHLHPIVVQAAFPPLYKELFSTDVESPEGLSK
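Drosophila Schneider cells stably carrying a metallothionein-driven Gal4 DBD–ROR gamma fusion and a UAS-Photinus luciferase reporter were exposed to compound for 1 hr, then induced with copper sulfate (700 uM final) for 20 hr at ambient temperature before luminescence reading.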
ELG1 repair inh – blocks ELG1-dependent DNA repair in HEK293T cells | HEK293T ELG1-luciferase reporter, luminescence, 16 h; DNA damage induced by 5-fluorouridine | Potency, µM (titrated, usually from 46.1 µM), for inactives: at the top dose activity change, negative = inhibition, most hits filed as inhibitors | actives 2.3% (n = 330,000) | AID 504467; note: potency is the fitted concentration of half-maximal effect; % is set by controls: 0 for no effect and ±100 for the full control effect; nearly all actives have a fitted effect of over 55% in size
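Overnight (16 hr) co-exposure of 2,000 cells/well to 5-fluorouridine and compound at 37 °C preceded detection. Luciferase was quantified via ONE-Glo luminescence; loss of signal denotes inhibition.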
Gal4-VP16 FLuc – Gal4-VP16 reporter inhibition counter-screen; Drosophila S2 Gal4-VP16 UAS-luciferase, luminescence, 20 h; Potency, µM (doses to about 53.6 µM), for the others: at the top dose activity, negative = inhibition, actives largely listed as inhibitors; actives 3.5% (n = 310,000); AID 2546;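 note: Gal4-VP16 expression switched on by copper sulfate through the metallothionein promoter; potency is the fitted concentration of half-maximal effect; % is set by controls: 0 for no effect and ±100 for the full control effect; nearly all actives have a fitted effect of over 50% in size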
p53 reactivator – mutant p53 re-activation in reporter cells | actives 0.063% (n = 320,000) | H1299 p53-A138V BP100-luciferase reporter, luminescence, 24 h | Potency, µM (titrated, usually from 92.2 µM), inactives show at the highest dose activity change, positive = activation, most hits filed as activators | AID 504706; note: potency is the fitted concentration of half-maximal effect; % of control where 0% means no effect; nearly all actives have a fitted effect of over 45% in size
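p53-null H1299 cells stably carrying temperature-sensitive p53-A138V and a BP100-luciferase reporter were pinned with compounds (4-point, 1:5 series) and held 24 hrs at 37 deg C. Luminescence was read 10 min after detection reagent.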
BRCA1 expr act – increases BRCA1 expression; MCF7-BRCA1-FFLuc reporter, luminescence, 48 h; response scale: scaled: vehicle 0%, 10 µM genistein 100%; AID 624202; Potency, µM (series often up to 46.1 µM), for the others: at the highest dose activation, most hits filed as activators; actives 1.1% (n = 380,000); note: potency is the fitted concentration of half-maximal effect; nearly all actives have a fitted effect of over 80% in size
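First, MCF7-BRCA1-FFLuc cells (2000/well) attach for 2 h; next, compounds are pin-added and incubated 48 h at 37 °C; finally, luciferase reagent is added and luminescence read after 15 min.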
The depositor's hits bear a star; ? = inconclusive; / = no result given; [ ] = remark or other dose. Sampled rows, rich in hits. Any-hit rate of the full collection: about 7.6%. Unless noted, calls come from the whole dose curve; as a rule, active = well fitted curve in the direction sought with a large enough effect; inconclusive = small, poorly fitted or top-dose-only effect, or another doubt; inactive = no such curve, though single readings can be large; an effect the other way counts as inactive or inconclusive.

SMILES	Giardia kill	RORgamma inh	ELG1 repair inh	Gal4-VP16 FLuc	p53 reactivator	BRCA1 expr act
CCOC(=O)N/N=C\c1ccc([N+](=O)[O-])s1	-99*	-14%	21µM*	3%	15%	-89%
COC(=O)c1ccc(CSC2=NC[C@@H]3[C@@H]4C(=O)N(Cc5ccccc5)C(=O)[C@@H]4[C@](Cc4ccccc4)(C(=O)OC)N23)cc1	-8	/	?	/	0%	0%
Cc1ccc(C)c(-n2c(-c3ccc(Br)cc3)csc2=NC(=O)c2ccccc2F)c1	-13	?	12µM*	-7%	14%	-47%
Cc1c(C(=O)N/N=C/c2c(O)ccc3ccccc23)nnn1-c1nonc1N	32	4.5µM*	?	7.1µM*	6%	-68%
CC(C)c1ccccc1-n1c(SCC(=O)N2CCc3ccccc3C2)nc2ccccc2c1=O	-7	26%	26µM*	-15%	-8%	-49%
CCOC(=O)C1=C(c2ccccc2)c2ccc(OC)cc2N(S(=O)(=O)C(F)(F)F)C1C(=O)OCC (configuration not stated)	-23	7%[40.7 µM]	15µM*	3%[40.7 µM]	-3%	-20%
CCOc1ccc(NC(=O)CCc2c(C)nc3c(-c4ccccc4)c(C)nn3c2C)cc1	/	/	/	/	/	13%
CCOc1ccc(Nc2nc(NCC3CCCO3)c3ccccc3n2)cc1 (configuration not stated)	31	?	7.3µM*	?	9%	-22%
Cc1cc(C)n(-c2nc(NCCC(C)C)c3c4c(sc3n2)COC(C)(C)C4)n1	19	0.63µM*	18µM*	-12%	1%	-6%
CC(=O)c1ccc(N2CCN(C(=O)c3cc(-c4ccncc4)nc4ccc(Br)cc34)CC2)cc1	-9	26%	-11%	23%	-4%	0%
COc1cccc(CN(C)S(=O)(=O)c2c(C)noc2C)c1OC	-2	/	9%	/	4%	9%
CSc1nnc(-c2cc(-c3ccc(C)cc3)nc3ccccc23)o1	4	-5%	-8%	5%	1%	-17%
COc1ccc(N2CCN(CCCn3c(=S)[nH]c4ccccc4c3=O)CC2)cc1	-2	6.3µM*	21%	?	4%	13%
CNC(=S)N/N=C/c1cn(Cc2ccc(F)cc2)c2ccccc12	-9	0.89µM*	0%	1.1µM*	4%	-44%
Cc1nc(/N=C(\N)N(C)C)[nH]c(=O)c1C	22	-6%	-1%	-5%	2%	0%
Cc1ccc(C(=O)Nc2nnc(NC(=S)Nc3ccccc3)s2)cc1	-5	0.28µM*	?	1.1µM*	0%	60%
O=C(Cn1c(C(F)(F)F)nc2ccccc21)NCCCN1CCOCC1	7	-23%	12%	3%	-7%	5%[1.84 µM]
COc1cc(C2NC(=O)c3ccccc3O2)cc(OC)c1OC (configuration not stated)	11	-21%	11%	1%	13%	-2%
CSc1ccccc1C(=O)Nc1nc2ccccc2c(=O)[nH]1	26	44%	?	?	4%	11µM*
Nc1nc(-c2ccc(F)cc2)cc(C(F)(F)F)n1	16	-2%	0%	5%	-2%	-2%
CNc1nc(NCc2ccccc2)c2ccccc2n1	6	40%	-1%	-17%	16%	-29%
COC(=O)c1ccc(CSc2ccc3nnc(-c4ccc(F)cc4)n3n2)o1	-7	-1%	-6%	2%	3%	-24%
O=C(NCc1ccc(Cl)c(Cl)c1)c1cc(C2CCCCN2C(=O)OCCF)on1 (configuration not stated)	/	/	/	/	/	-7%
O=C1N[C@@H](c2ccccc2)COC(=O)[C@H](Cc2ccc(F)cc2)C/C=C\C[C@H]1CC(=O)N(CCO)Cc1ccccc1	18	/	/	/	/	-2%
COC(=O)c1ccc(C(=O)NC2CCCc3c2cnn3-c2ccccc2F)nc1 (configuration not stated)	2	12%	?	5%	9%	-25%
SMILES	Giardia kill	RORgamma inh	ELG1 repair inh	Gal4-VP16 FLuc	p53 reactivator	BRCA1 expr act
Clc1cccc(CNc2ccn3nc(-c4ccco4)cc3n2)c1	/	/	/	/	/	44%
Cc1ccc(CS/C(Nc2ccccc2C)=C(\C#N)C(=O)NCc2ccco2)c(C)c1	-10	-1%	15µM*	-2%	-6%	-15%
CC(=O)c1ccc(C(=O)NC2CC(C)(C)Cc3c2cnn3-c2ccccc2)cc1 (configuration not stated)	5	12%	2%	3%	-22%	-33%
CCOc1ccc(C(=O)C(CN2CCOCC2)c2ccccc2)cc1 (configuration not stated)	15	?	?	?	-15%	-92%
O=C(Nc1ccccc1)C(=O)Nc1ccccn1	-16	2.2µM*	?	5µM*	-2%	-25%
O=C1C=CC(=O)N1c1ccc(O)cc1	19	13µM*	7%	?	-14%	-39%
COc1cccc(NC(=O)Nc2cccs2)c1	-29	6.3µM*	?	5µM*	?	13µM*
Cc1cc(C)nc(SCCn2c(N3CCC(C)CC3)nc3c2c(=O)n(C)c(=O)n3C)n1	/	13%	10%	0%	-1%	/
CC(C)(C)NC(=S)NCc1ccco1	-4	1%	?	0%	-2%	-1%
COc1ccccc1-c1cc(C(=O)N/N=C/C=C/c2ccccc2[N+](=O)[O-])c2ccccc2n1	-2	8.9µM*	16µM*	11µM*	-3%	-48%
CN1C(=O)/C(=C/c2ccc3c(c2)OCO3)N=C1c1ccccc1	-11	14%	-5%	?	11%	-32%
CCOc1cnc(-c2ccc(Cl)cc2)o1	-8	-4%	?	25%	11%	35%
COc1ccc(/C=C(\NC(=O)c2ccccc2)C(=O)N/N=C/c2sccc2C)cc1	2	11µM*	-13%	22µM*	-8%	-17%
COC(=O)C1=C(C)N(C)C(=S)NC1c1ccc(OC)cc1OC (configuration not stated)	-3	16µM*	-3%	?	2%	-10%
CCN(CC)C(=S)SCc1csc(CC(=O)Nc2ccccc2C)n1	6	11µM*	-17%	-22%	-4%	-31%
CN(C)C1(CNC(=O)C2CCC(=O)N(Cc3ccc(Cl)cc3)C2)CCCCC1 (configuration not stated)	-25	-5%	0%	8%	-1%	6%
